The results in this text go back to PubChem BioAssay (Tox21).

Assay [1] is described as follows: Nuclear factor erythroid 2-related factor 2/antioxidant responsive element (Nrf2/ARE) small molecule agonists: qHTS cell viability counter screen in human keratinocytes (AID 1919968; active = well fitted curve in the direction sought with a large enough effect in the repeat runs; an effect the other way counts as inactive or inconclusive; note: nearly all actives have a fitted effect of over 55% in size). The gist of the method: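 After a 5 h attachment period, ARE-reporter keratinocytes were dosed with compounds in DMSO and then cultured 23 h at 37 C. Cell viability came from CellTiter-Fluor signal read after a further 1 h.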

The nature of assay [2]: Nuclear factor erythroid 2-related factor 2/antioxidant responsive element (Nrf2/ARE) small molecule agonists: luciferase reporter gene qHTS assay in human keratinocytes (AID 1919969). Note: nearly all actives have a fitted effect of over 35% in size.
The target in assay [3] is Gonadotropin-releasing hormone receptor (Homo sapiens) (UniProt P30968). As to the kind of experiment: Human gonadotropin-releasing hormone receptor (GnRHR) small molecule agonists, calcium flux assay in GnRHR-HEK293 cells (AID 1920063). Note: nearly all actives have a fitted effect of over 35% in size. The gist of the method:
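We seeded human GnRHR-expressing HEK293 cells for 18 hours, loaded them with calcium dye for an hour at 37 C, added test compounds, and recorded fluorescence intensity kinetically for three minutes.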

Assay [4] deals with KiSS-1 receptor (Homo sapiens) (UniProt Q969F8). As to the kind of experiment: Human kisspeptin (KISS1R) small molecule agonists, calcium flux assay in KISS1R-HEK293 cells (AID 1920064; active = well fitted curve in the direction sought with a large enough effect in the repeat runs; an effect the other way counts as inactive or inconclusive). The gist of the method: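 Kinetic calcium assay, 1 s sampling over 3 min at Ex/Em 480/540, in HEK293 cells engineered with human KISS1R; compounds delivered in DMSO after 1 h dye loading.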
In general terms: Calcium flux is commonly read through the fluorescence of an indicator in the cells.

The nature of assay [5]: G protein-coupled receptor (GPCR) small molecule agonists, calcium flux assay: HEK293 wild type cell line counter screen (AID 1920065). The gist of the method:
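Calcium-sensitive dye, loaded 1 h at 37 C into cells cultured 18 h, reports compound-evoked calcium release as fluorescence (Ex/Em 480/540), measured over 3 min. Agonist mode; 15-point titrations, triplicate.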

Assay [6] in a line: p53 small molecule agonists, cell-based qHTS assay with human liver microsomes (AID 1963577).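 Note: p53 response element beta-lactamase reporter cells with liver microsomes plus NADPH.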 The gist of the method: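 HLM-supplemented p53RE-bla reporter assay: 16 h compound exposure at 37 C, microsomes and NADPH each 0.5 mg/mL final, read by fluorescence intensity.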
Assay [7] is described as follows: p53 small molecule agonists, cell-based qHTS assay with rat liver microsomes (AID 1963578). The gist of the method:
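Quantitative HTS of the Tox21 10K library: p53RE-bla cells, rat liver microsomes plus NADPH at 0.5 mg/mL final each, 16 h at 37 C, beta-lactamase fluorescence detection.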
Background: In qHTS, concentration-response curves come from the screen itself.

Assay [8] is described as follows: p53 small molecule agonists, cell-based qHTS assay with human liver microsomes: qHTS cell viability counter screen (AID 1963579). Note: nearly all actives have a fitted effect of over 45% in size. The procedure, abridged:
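Viability of p53RE-bla cells is measured as CellTiter-Glo luminescence following a 16 h, 37 C incubation with compound, liver microsomes from human donors and NADPH.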

Assay [9] in a line: p53 small molecule agonists, cell-based qHTS assay with rat liver microsomes: qHTS cell viability counter screen (AID 1963580). Note: nearly all actives have a fitted effect of over 45% in size. The procedure, abridged: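 HCT-116 p53RE-bla, 4,000 cells/well, 5 h pre-incubation; cpd + rat liver microsomes 0.5 mg/mL + NADPH 0.5 mg/mL (final); 16 h, 37 C; CellTiter-Glo, 30 min RT; luminescence.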
Assay [10] in a line: p53 small molecule agonists, cell-based qHTS assay: qHTS cell viability counter screen (AID 1963581). Note: nearly all actives have a fitted effect of over 45% in size. The procedure, abridged:
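Following 5 h attachment, HCT-116 p53RE-bla cells took up compound for 16 h at 37 C; the reporter was read with B/G FRET substrate (2 h RT), and viability then via CellTiter-Glo ATP luminescence.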

Assay [11] is described as follows: p53 small molecule agonists, cell-based qHTS assay (AID 1963582; active = well fitted activation curve with a large enough effect in the signal ratio in the repeat runs, not every such curve was filed as active; the % refers to the signal ratio). The procedure, abridged:
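In this cell-based concentration-response screen, a p53 response element drives beta-lactamase; cells received DMSO-borne compounds after 5 h culture and were incubated a further 16 h before FRET substrate development.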

The target in assay [12] is 5-hydroxytryptamine receptor 2A (Homo sapiens) (UniProt P28223). The experiment in a line: 5-hydroxytryptamine receptor 2A (HTR2A) small molecule antagonists, cell-based qHTS assay (AID 1963586). Note: nearly all actives have a fitted effect of over 45% in size. Note: potency is the fitted concentration of half-maximal effect. The gist of the method:
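Antagonist-mode intracellular calcium assay: DOI (4 nM) added after 5 min compound pre-incubation at room temperature to dye-loaded HTR2A-CHO cells. Fluorescence followed for 3 min, sampled every second.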

Assay [13] shares this target. As to the kind of experiment: 5-hydroxytryptamine receptor 2A (HTR2A) small molecule agonists, cell-based qHTS assay (AID 1963587). Note: nearly all actives have a fitted effect of over 30% in size. Note: potency is the fitted concentration of half-maximal effect. The procedure, abridged:
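Kinetic calcium-flux fluorescence (2 min, 1 sec intervals) after compound addition in agonist mode. HTR2A-CHO cells were cultured 18 h, then dye-loaded 1 h at 37 C.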

Assay [14] deals with Muscarinic acetylcholine receptor M1 (Homo sapiens) (UniProt P11229). The experiment in a line: Cholinergic receptor muscarinic 1 (CHRM1) small molecule agonists, cell-based qHTS assay (AID 1963589). Note: nearly all actives have a fitted effect of over 35% in size. The procedure, abridged:
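Measures agonist-induced intracellular calcium rise. Stable human CHRM1 CHO line, 1 h dye load at 37 C, compounds from DMSO, kinetic fluorescence read.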

Assay [15] in a line: cAMP Responsive Elements (CRE) small molecule agonists, cell-based qHTS assay (AID 1963590). The gist of the method: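 A CRE-responsive beta-lactamase reporter in HEK 293T cells was used. Treatment ran 3 h at 37 C; detection used LiveBLAzer B/G FRET substrate for 2 h at room temperature.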
Assay [16] can be described thus: cAMP Responsive Elements (CRE) small molecule antagonists, cell-based qHTS assay (AID 1963591; active = well fitted inhibition curve with a large enough effect in the signal ratio in the repeat runs, not every such curve was filed as active; the % refers to the signal ratio). The procedure, abridged: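 HEK293T cells carrying a CRE-driven beta-lactamase reporter receive compound and NKH477 (0.25 uM final) for 3 h. Fluorescence from LiveBLAzer B/G FRET substrate is read after 2 h at room temperature.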
Assay [17] has as its target Beta-2 adrenergic receptor (Homo sapiens) (UniProt P07550). As to the kind of experiment: Adrenergic beta2 receptor (ADRB2) small molecule antagonists, cell-based qHTS assay (AID 1963592). Note: series mostly up to about 92 µM; nearly all actives have a fitted effect of over 50% in size. The procedure, abridged:
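Cells (CHO, stable ADRB2 overexpression) incubated 18-20hr at 37C; compounds added from DMSO; agonist mix (1nM isoproterenol, 100uM IBMX, 25uM Ro-20-1724) added; 0.5hr RT; d2-cAMP and anti-cAMP-cryptate added; 1hr RT; 665/615 nm read.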

The target of assay [18] is D(2) dopamine receptor (Homo sapiens) (UniProt P14416). The experiment in a line: Dopamine D2 receptor (DRD2) small molecule agonists, cell-based qHTS assay (AID 1963594). Note: nearly all actives have a fitted effect of over 35% in size. The procedure, abridged:
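cAMP accumulation in DRD2-HEK293 cells measured by HTRF after 1 h detection; compounds added 10 min before NKH477 (200nM […]) forskolin-analogue stimulation, 30 min at room temperature, with Ro20-1724 present at 0.1 mM final.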

For assay [19] the target is unchanged. The experiment in a line: Dopamine D2 receptor (DRD2) small molecule antagonists, cell-based qHTS assay (AID 1963595; active = well fitted inhibition curve with a large enough effect in the signal ratio in the repeat runs, with a control signal flat; the % refers to the signal ratio). The procedure, abridged: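 Stable D2 receptor HEK293 line, 24 h after seeding. Compound preincubated 10 min, then quinpirole (12 nM) with forskolin analogue NKH477 (200 nM), 30 min, room temperature. Detection by time-resolved FRET of cAMP.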

In assay [20] the target is Muscarinic acetylcholine receptor M1 (Homo sapiens) (UniProt P11229). The experiment in a line: Cholinergic receptor muscarinic 1 (CHRM1) small molecule antagonists, cell-based qHTS assay (AID 1963588). Note: nearly all actives have a fitted effect of over 40% in size. The gist of the method: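 CHRM1-CHO calcium-flux assay, antagonist mode. Cells were seeded 18 h, dye-loaded 1 h at 37 C and given compound for 5 min at RT, then acetylcholine was added at 50nM. FDSS fluorescence was read 3 min; 15 concentrations, three runs.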

Results filed as inconclusive are left out. Active and inactive are the calls of the source. Unless noted, calls come from the whole dose curve.

Chain of KiSS-1 receptor (Homo sapiens) (Q969F8 whole entry, looked up): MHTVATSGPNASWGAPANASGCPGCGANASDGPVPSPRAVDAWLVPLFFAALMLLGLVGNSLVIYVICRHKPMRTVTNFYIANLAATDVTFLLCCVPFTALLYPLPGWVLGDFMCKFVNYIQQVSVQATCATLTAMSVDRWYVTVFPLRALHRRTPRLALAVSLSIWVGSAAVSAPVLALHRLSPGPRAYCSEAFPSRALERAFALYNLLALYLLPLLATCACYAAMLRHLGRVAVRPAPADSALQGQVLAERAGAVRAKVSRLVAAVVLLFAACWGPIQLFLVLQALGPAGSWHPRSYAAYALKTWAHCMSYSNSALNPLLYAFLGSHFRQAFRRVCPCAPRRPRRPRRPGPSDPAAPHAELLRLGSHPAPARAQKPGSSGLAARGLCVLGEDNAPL
Chain of Beta-2 adrenergic receptor (Homo sapiens) (P07550 whole entry, looked up): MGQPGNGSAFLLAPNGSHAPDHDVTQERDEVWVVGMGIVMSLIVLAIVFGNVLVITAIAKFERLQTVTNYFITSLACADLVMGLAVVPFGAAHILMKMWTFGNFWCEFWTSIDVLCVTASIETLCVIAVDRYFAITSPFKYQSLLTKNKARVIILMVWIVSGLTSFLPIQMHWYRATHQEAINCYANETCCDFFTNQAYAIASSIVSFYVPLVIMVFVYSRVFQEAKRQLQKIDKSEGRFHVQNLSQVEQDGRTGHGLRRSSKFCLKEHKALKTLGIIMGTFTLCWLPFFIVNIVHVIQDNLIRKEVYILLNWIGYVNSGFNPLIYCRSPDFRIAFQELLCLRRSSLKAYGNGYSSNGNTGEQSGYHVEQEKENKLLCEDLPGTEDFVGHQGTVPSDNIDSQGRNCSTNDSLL
Chain of D(2) dopamine receptor (Homo sapiens) (P14416 whole entry, looked up): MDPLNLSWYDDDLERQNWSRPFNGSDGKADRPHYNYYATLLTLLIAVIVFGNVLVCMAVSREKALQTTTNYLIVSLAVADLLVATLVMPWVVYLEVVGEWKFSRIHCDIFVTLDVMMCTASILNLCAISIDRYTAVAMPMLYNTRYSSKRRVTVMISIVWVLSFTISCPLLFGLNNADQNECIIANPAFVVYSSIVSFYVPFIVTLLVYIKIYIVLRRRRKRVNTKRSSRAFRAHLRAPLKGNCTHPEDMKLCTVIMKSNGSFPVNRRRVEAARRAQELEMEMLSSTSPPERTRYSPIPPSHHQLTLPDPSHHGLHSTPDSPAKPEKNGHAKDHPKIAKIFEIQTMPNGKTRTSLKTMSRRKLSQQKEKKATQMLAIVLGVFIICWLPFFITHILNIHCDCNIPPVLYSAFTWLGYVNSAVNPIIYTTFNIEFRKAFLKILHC
Chain of Muscarinic acetylcholine receptor M1 (Homo sapiens) (P11229 whole entry, looked up): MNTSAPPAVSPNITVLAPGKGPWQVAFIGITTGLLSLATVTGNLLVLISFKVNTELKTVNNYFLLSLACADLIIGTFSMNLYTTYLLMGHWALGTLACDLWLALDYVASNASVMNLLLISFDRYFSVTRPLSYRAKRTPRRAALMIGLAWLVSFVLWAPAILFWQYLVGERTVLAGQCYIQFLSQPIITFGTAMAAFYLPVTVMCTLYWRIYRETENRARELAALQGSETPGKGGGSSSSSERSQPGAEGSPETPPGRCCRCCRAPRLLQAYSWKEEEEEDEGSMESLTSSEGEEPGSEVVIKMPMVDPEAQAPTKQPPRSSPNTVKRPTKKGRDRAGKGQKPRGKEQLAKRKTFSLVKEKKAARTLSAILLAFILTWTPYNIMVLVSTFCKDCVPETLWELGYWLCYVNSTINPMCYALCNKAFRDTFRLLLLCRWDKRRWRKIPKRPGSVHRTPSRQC
Chain of Gonadotropin-releasing hormone receptor (Homo sapiens) (P30968 whole entry, looked up): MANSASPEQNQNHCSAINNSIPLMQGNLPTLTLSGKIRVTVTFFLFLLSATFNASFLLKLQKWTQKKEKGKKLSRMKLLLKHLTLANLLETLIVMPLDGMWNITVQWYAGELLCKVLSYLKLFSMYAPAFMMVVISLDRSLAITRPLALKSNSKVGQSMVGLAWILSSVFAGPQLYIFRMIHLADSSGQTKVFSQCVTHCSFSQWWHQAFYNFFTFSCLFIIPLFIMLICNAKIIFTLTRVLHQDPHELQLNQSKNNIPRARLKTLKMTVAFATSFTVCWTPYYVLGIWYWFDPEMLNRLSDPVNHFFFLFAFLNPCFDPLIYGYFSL
Chain of 5-hydroxytryptamine receptor 2A (Homo sapiens) (P28223 whole entry, looked up): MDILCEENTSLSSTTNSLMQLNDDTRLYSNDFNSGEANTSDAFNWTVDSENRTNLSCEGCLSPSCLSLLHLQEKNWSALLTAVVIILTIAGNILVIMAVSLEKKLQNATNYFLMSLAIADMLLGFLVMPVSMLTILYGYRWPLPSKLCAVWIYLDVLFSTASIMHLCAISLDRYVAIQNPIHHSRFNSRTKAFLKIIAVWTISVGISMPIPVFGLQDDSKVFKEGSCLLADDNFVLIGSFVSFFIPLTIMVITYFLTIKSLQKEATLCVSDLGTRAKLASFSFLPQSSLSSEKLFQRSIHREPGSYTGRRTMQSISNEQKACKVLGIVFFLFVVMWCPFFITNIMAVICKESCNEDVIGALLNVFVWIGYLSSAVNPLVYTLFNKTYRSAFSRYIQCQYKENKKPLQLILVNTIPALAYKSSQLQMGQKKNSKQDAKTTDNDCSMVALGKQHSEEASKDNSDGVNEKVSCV

For the compound `CC(C)=CCCC(C)O` (centres undefined), the Potency entry in assay [1], in assay [2], in assay [3], in [4], in assay [5] and in [6] was “inactive” throughout. Besides, the Potency result in [7], in assay [8], in assay [9], in assay [10], in assay [11] and in [12] was “inactive” throughout. For the same compound, the Potency entry in assay [13], in [14], in [15], in assay [16], in [17] and in assay [18] was “inactive” in each case. For the same compound, the Potency entry in assay [19] was “inactive”.

As to `CC(C)C1CCC(O)CC1` (centres undefined), the Potency entry in [1], in [2], in assay [3], in assay [4], in [5] and in assay [6] was “inactive” each time. The Potency entry in [7], in assay [8], in assay [9], in [10], in [11] and in assay [12] was “inactive” in each case. Also, the Potency entry in assay [13], in assay [14], in assay [15], in [16], in [17] and in assay [18] was “inactive” throughout. In assay [19], the Potency result was “inactive”.

Consider `CC(=O)/C=C/c1ccco1`, for which the Potency result in assay [1], in assay [2], in assay [3], in assay [4], in assay [5] and in [6] was “inactive” each time. Also, the Potency entry in assay [7], in assay [8], in assay [9], in assay [10], in assay [11] and in assay [12] was “inactive” each time. Also, the Potency result in assay [13], in assay [20], in [15], in [16], in [17] and in assay [18] was “inactive” each time. The Potency result in assay [19] is “inactive”.

For `Cc1c(I)c(=O)n(-c2ccccc2)n1C`, the Potency entry in [1], in [2], in [3], in [4], in assay [5] and in [6] was “inactive” in each case. Also, the Potency entry in assay [7], in [8], in [9], in assay [10], in assay [11] and in [12] was “inactive” in each case. The Potency entry in [13], in [20], in assay [15], in assay [16], in assay [17] and in assay [19] was “inactive” throughout.

On to `O=[N+]([O-])c1ccc(F)cc1F`, for which the Potency entry in [1], in assay [2], in [3], in assay [4], in assay [5] and in assay [6] was “inactive” throughout. In addition, the Potency entry in [7], in [8], in assay [9], in assay [10], in assay [11] and in assay [12] was “inactive” throughout. For the same compound, the Potency result in [13], in assay [20], in assay [15], in assay [16], in assay [17] and in assay [18] was “inactive” in each case. Also, the Potency entry in assay [19] was “inactive”.

As to `COc1ccc(C#N)cc1`, the Potency entry in [1], in assay [2], in assay [3], in assay [4], in [5] and in [6] was “inactive” in each case. The Potency entry in assay [7], in assay [8], in assay [9], in assay [10], in assay [11] and in assay [12] was “inactive” throughout. The Potency entry in [13], in assay [20], in assay [15], in assay [16], in assay [17] and in [18] was “inactive” each time. Besides, the Potency result in [19] is “inactive”.

As for `CCN1CCCC(OC(=O)C(c2ccccc2)c2ccccc2)C1` (centres undefined), the Potency entry in assay [1], in assay [2], in [3], in [4], in [5] and in [6] was “inactive” in each case. The Potency entry in [7], in assay [8], in assay [9], in assay [10], in assay [11] and in assay [14] was “inactive” throughout. The Potency entry in [15], in assay [16] and in [17] was “inactive” throughout. Besides, the figures for the Potency in assay [12] and in assay [13] were 163 nM (active) and 75.6 nM (active), respectively.

On to `O=C(O)c1cccnc1C(=O)O`, for which the Potency entry in [1], in assay [2], in assay [3], in [4], in [5] and in assay [6] was “inactive” throughout. The Potency result in [7], in assay [8], in [9], in assay [10], in assay [11] and in [12] was “inactive” throughout. Besides, the Potency result in [13], in assay [14], in assay [15], in assay [16], in assay [17] and in assay [18] was “inactive” throughout. Moreover, the Potency result in assay [19] was “inactive”.
